Screening results as filed in PubChem BioAssay.
The list is not random: actives were taken first. Their share in the collection is about 11%.
NIH3T3 tox = NIH 3T3 cell cytotoxicity. Potency, µM (series often up to 96.7 µM), for the others: top-dose activity change, negative = cytotoxicity, hits mostly inhibitors. hit rate 4.3% among 94,000. NIH 3T3 viability, CellTiter-Glo ATP luminescence, 48-72 h; note: nearly all actives have a fitted effect of over 55% in size
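Cytotoxicity was measured by CellTiter-Glo ATP luminescence after 48 or 72 h compound exposure at 37 °C. Mouse NIH 3T3 fibroblasts were seeded at 400 cells/well and dosed by 23 nL pin transfer.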
NPR1 antag = blocks ANP-stimulated signaling of human Npr1 receptor | HEK293 hNpr1 GloSensor cGMP, ANP-stimulated luminescence | hit rate 1.6% among 76,000 | P16066 | Potency, µM (titrated, usually from 46.3 µM), without a hit: top-dose activity change, negative = inhibition, actives largely listed as inhibitors; calls by dose curve; note: nearly all actives have a fitted effect of over 60% in size
Target sequence (P16066 whole entry, looked up): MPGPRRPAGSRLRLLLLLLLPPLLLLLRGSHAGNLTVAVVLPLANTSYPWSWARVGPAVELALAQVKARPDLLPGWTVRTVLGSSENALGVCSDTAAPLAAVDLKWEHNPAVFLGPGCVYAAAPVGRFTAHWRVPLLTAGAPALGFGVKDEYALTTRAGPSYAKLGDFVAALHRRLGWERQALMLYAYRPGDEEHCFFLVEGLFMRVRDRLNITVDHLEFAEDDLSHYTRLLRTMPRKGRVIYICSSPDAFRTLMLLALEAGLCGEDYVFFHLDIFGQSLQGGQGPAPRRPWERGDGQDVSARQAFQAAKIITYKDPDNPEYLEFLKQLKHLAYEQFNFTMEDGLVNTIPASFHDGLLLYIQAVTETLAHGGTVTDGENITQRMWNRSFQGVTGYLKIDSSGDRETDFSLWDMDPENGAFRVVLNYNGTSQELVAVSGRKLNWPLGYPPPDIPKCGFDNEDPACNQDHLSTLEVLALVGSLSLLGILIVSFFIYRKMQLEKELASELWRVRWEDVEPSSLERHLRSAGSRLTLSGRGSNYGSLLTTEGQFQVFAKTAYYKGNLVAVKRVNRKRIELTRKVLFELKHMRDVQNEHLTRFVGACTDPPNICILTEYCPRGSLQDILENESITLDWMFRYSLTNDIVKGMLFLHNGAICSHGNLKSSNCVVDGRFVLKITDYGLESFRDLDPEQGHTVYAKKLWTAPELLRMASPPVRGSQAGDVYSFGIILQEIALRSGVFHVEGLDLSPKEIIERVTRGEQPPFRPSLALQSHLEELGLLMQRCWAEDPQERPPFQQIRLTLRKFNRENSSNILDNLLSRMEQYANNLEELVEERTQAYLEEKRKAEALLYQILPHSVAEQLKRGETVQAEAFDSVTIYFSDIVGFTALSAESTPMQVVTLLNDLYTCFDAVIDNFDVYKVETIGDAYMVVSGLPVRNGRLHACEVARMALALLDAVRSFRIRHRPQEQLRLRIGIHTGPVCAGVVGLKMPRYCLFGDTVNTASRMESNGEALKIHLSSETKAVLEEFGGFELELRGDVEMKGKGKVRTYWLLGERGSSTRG
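Compound pre-incubated 30 min at room temperature on GloSensor-loaded HEK293 cells stably carrying hNpr1 and the pGS-40F cGMP biosensor. Stimulation uses hNppA at 0.1 nM final; luminescence is taken at baseline and 20 min post-agonist.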
FLuc inh = blocks purified firefly luciferase enzyme activity. P08659. purified P. pyralis luciferase, luminescence, biochemical. Potency, µM (top dose mostly 115 µM), actives largely listed as inhibitors. hit rate 2.5% among 76,000. AID 1347043; note: nearly all actives have a fitted effect of over 65% in size
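Luminescence read by CCD imaging after purified firefly luciferase (10nM final) was added to substrate buffer holding 10uM D-luciferin and 10uM ATP, pH 7.5, pre-dosed with compound.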
HEK293 tox = kills HEK 293 cells. Potency, µM (doses to about 115 µM), inactives show at the highest dose activity change, negative = cytotoxicity, actives largely listed as inhibitors. hit rate 6.6% among 94,000. AID 1345083. HEK 293 viability, ATP luminescence (CellTiter-Glo), 48-72 h; note: nearly all actives have a fitted effect of over 60% in size
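HEK 293 cells seeded at 250 cells/well were exposed to compound for 48 or 72 hr at 37 degree Celsius. Viability taken as ATP content by CellTiter-Glo luminescence.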
Numbers without * were called inactive; i = inactive; u = inconclusive; x = no result given; [ ] = another dose, or the depositor's remark. Unless noted, calls come from the whole dose curve; as a rule, active = well fitted curve in the direction sought with a large enough effect; inconclusive = small, poorly fitted or top-dose-only effect, or another doubt; inactive = no such curve, though single readings can be large; an effect the other way counts as inactive or inconclusive. % is set by controls: 0 for no effect and ±100 for the full control effect; potency is the fitted concentration of half-maximal effect.

SMILES	NIH3T3 tox	NPR1 antag	FLuc inh	HEK293 tox
Cc1ccc(-c2noc([C@@H]3CCCN3C(=O)c3ccc(C(C)C)cc3)n2)cc1	u	3.7%	u	u
COc1cccc(-c2cccc(C(=O)N3CCN(C(=O)Nc4ccc(Cl)cc4)CC3)c2)c1	u	x	x	89.1µM*
Cc1ccccc1C(=O)N1CCC2(CC1)CCN(CCc1ccccc1)c1ccccc1O2	u	1.5%	i	28.2µM*
O=C(Nc1ccccc1)c1ccc(-c2cccc3c2CCNC3)o1	44.7µM*	-23.9%	i	u
COc1cccc(NC(=O)Cn2c(N3CCC(C)CC3)nc(C)cc2=O)c1	-27.3%	u	i	u
COc1ccc(CNC(=O)c2noc(-c3ccc(C)cc3)n2)cc1OC	u	12.6µM*	u	u
CN(C(=O)c1cnc2n1CCN(CCc1ccccc1)CC2)c1ccccc1	u	-2.1%[70.6 µM]	i	u
Cc1ccc(-c2ccccc2CN)cc1Cl	35.5µM*	x	x	35.5µM*
COc1nc2nc(CCc3ccccc3)n(C)c2cc1-c1ccnc(C)c1	u	-14.8%[70.6 µM]	i	-64.8%[172 µM]
C=CCN1C[C@H]2COc3ccccc3[C@H]2N(C(=O)OCCCC)CCC1=O	u	x	x	-28.9%
COc1cc(CNC(=O)c2cc(-c3cccc(N(C)C)c3)cc3ncn(C)c23)ccn1	u	4.0%[70.6 µM]	u	70.8µM*
O=c1c2c(n(Cc3ccccc3)n1-c1ccccc1)CN(Cc1ccc3[nH]ccc3c1)CC2	u	-0.8%[70.6 µM]	i	u
O=C(NCC1CCCO1)c1csc(N2CCN(c3ccc(Cl)cc3)CC2)n1 (centres undefined)	u	u	i	35.5µM*
CCC1(O)CCC12CCN(C(=O)CCc1nc3ccccc3s1)CC2 (centres undefined)	u	-12.8%	i	u
CCC1Oc2ccc(NC(=O)Cc3ccc(F)cc3)cc2CN(Cc2cccc(OC)c2)C1=O (centres undefined)	u	-18.0%	i	u
COc1ccc(Nc2n[nH]c(C(O)c3cccc(C(F)(F)F)c3)n2)cn1 (centres undefined)	u	-22.0%[70.6 µM]	i	u
COc1ccc(-c2cc(C[C@@H]3CC[C@H](O)[C@@H](CNCc4cccc(Cl)c4)O3)no2)cc1	u	u	50.1µM*	28.2µM*
C=CCn1cc2c3c(cccc31)[C@H](CC(C)C)N[C@H](C(=O)O)C2	u	2.3%[70.6 µM]	i	-25.7%[172 µM]
CN(C)c1ccc(CN2CC[C@H](c3nc4c(C(N)=O)cccc4[nH]3)C2)cc1	100µM*	u	i	70.8µM*
CC(C)(C)c1ccc(CN2CC3(COCC2=O)CN(c2ccccc2)C3)cc1	79.4µM*	-1.5%[70.6 µM]	i	u
C[C@H](C(=O)N1CCCC1)[C@@H]1CC[C@@]2(C)Cc3sc(-c4ccsc4)nc3[C@@H](C)[C@@H]2[C@H]1O	-25.8%	-19.3%	11.2µM*	u
COc1ccc(NC(=O)[C@@H]2C[C@H](c3ccc(F)cc3)N(Cc3csc(C)n3)C2)cc1	u	-3.1%[70.6 µM]	i	79.4µM*
COC(=O)c1ccccc1Nc1nc(-c2ccccc2)no1	i	-8.7%	14.1µM*	10.4%
CNC(=O)c1cccc(-c2cnc3[nH]cc(CC(=O)N4CCCC4)c3c2)c1	u	-9.3%[70.6 µM]	i	u
CCOc1nccn2c(-c3ccc(CN4CCNC(=O)C4)cc3)cnc12	u	4.7%[70.6 µM]	i	-2.3%[172 µM]
SMILES	NIH3T3 tox	NPR1 antag	FLuc inh	HEK293 tox
CCOC(=O)C1=C(C)N=C2SC=C(CC(=O)Nc3ccc(C)c(C)c3)N2C1c1cccc(OC)c1 (centres undefined)	39.8µM*	-16.5%	i	44.7µM*
COC[C@@H]1CN(C(=O)c2ccc(C)nc2)C[C@H]1c1ccccn1	-17.1%	x	x	i
Cn1ncc2c(C(=O)NCCc3ccccn3)cc(-c3cc(Cl)cc(Cl)c3)nc21	-18.0%	x	x	-2.6%
CC#CCn1cc2c3c(cccc31)[C@H](CC(C)C)N[C@H](C(=O)NCCOC)C2	u	-11.0%[70.6 µM]	i	u
COc1ccc(N2C(=O)C3(CCCCC3)C2C(=O)NCCN2CCc3ccccc3C2)cc1 (centres undefined)	u	-6.4%	i	u
CCN1CC(C(=O)NCc2cccc(-c3ccccc3)c2)CCC1=O (centres undefined)	u	u	i	35.5µM*
CCc1nc2c(c(-c3ccc(O)cc3)n1)CN(Cc1ccc(N(C)C)cc1)CC2	-8.9%	x	x	u
CC#CCn1cc2c3c(cccc31)[C@H](CC(C)C)N[C@H](C(=O)NCCC)C2	39.8µM*	-5.4%[70.6 µM]	i	56.2µM*
Cc1cc(-c2ccnc(-c3nnc(C)n3CCc3ccccc3)c2)ccn1	79.4µM*	-11.4%[70.6 µM]	i	u
COc1ccccc1CN1CCOc2cc([S+](=O)([O-])N(C)C)ccc2C1	u	-6.6%[70.6 µM]	i	89.1µM*
O=C1NCCCc2[nH]c(-c3cnn(-c4cccc(F)c4)c3)nc21	-23.5%	-20.7%	22.4µM*	u
CC(=O)Nc1cccc(C(=O)NCCn2ccn3nc(-c4ccc(F)cc4)cc3c2=O)c1	u	0.0%	20µM*	44.7µM*
COc1ccccc1-c1cccc(CN2CCCC(C(=O)NCc3ccc(F)cc3)C2)c1 (centres undefined)	31.6µM*	x	x	31.6µM*
CCC(=O)N1Cc2ccccc2CC2(CCCN(Cc3cccnc3)C2)C1 (centres undefined)	i	x	x	-4.9%
Cn1cnc(C(=O)N2CCC(Cc3ccc(COc4cccc(F)c4)cc3)CC2)c1	u	x	x	15.8µM*
O=C(c1ccc(F)cc1)N1CCN(C(=O)c2nc3cccnc3n(CCc3ccccc3)c2=O)CC1	-29.6%	x	x	-20.8%
FC(F)Oc1cccc(CNC2CCC3(CCNCC3)CC2)c1	u	-4.8%	i	50.1µM*
O=C(CN1CCCc2nc(C3CC3)ncc2C1=O)NCc1ccccn1	-12.3%	x	x	i
COc1ccc(C(=O)N2CCc3nc(-c4ccc(Cl)cc4)nc(-c4ccccc4)c3C2)cc1	u	6.1%	i	39.8µM*
O=C(c1ccc(F)cc1)N1CCC2(CC1)CCN(CCc1ccccc1)c1ccccc1O2	u	0.0%	i	39.8µM*
O=C(Nc1ccccc1Cl)c1cnc(-c2ccccc2)nc1-c1ccncc1	-4.8%	-28.5%	i	0.7%
COCC1CCCN(C(=O)c2cc(Cn3c(C)nc4ccccc43)[nH]n2)C1 (centres undefined)	-30.0%	-2.0%	i	-27.5%
O=C(NCCCc1ccccc1)c1cn2cc(-c3ccc(F)cc3)sc2n1	20µM*	x	x	u
CN(C)c1ncnc2sc3c(c12)CCN(Cc1ccc2cc[nH]c2c1)C3	u	-11.2%	i	-5.0%
Cc1nn(-c2ccccn2)c(C)c1[C@@H]1C=C[C@@H](NC(=O)NCc2ccccc2)C1	u	-25.9%[70.6 µM]	u	u
CN(CCc1ccccc1)CCN1CC2(CCN(c3ncccc3C#N)CC2)OC1=O	u	-3.0%	i	39.8µM*
